The source made the active and inactive calls.
How the values were obtained:
[1] = biological target: Albumin (Bos taurus) (UniProt P02769); test: bovine serum albumin binders on microarray, profiling panel, artefact control for SMM control protein annotation, biochemical, small-molecule microarray, Alexa647 label, 635/667 nm fluorescence (AID 1118); settings: BSA-A647 binding, fluorescence 635 nm, higher = more signal;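 also: score merges 667 nm emission intensity and signal-to-noise per printed compound spot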
[2] = small-molecule microarray binders of probe aXIP, primary screen, biochemical, NeuroSMM set, 635/667 nm fluorescence (AID 1119); settings: higher = more signal, called active from +8 up or from −8 down;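 also: probe is the protein aXip251-270 applied at 1 µg/mL to compound-printed slides; binding of probe to printed compounds measured as 667 nm fluorescence plus signal to noise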
[3] = small-molecule binders of probe aNOTCH3, primary screen, biochemical, small-molecule microarray, 635/667 nm fluorescence (AID 1120); settings: higher = more signal;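 also: probe is a biotin-tagged antibody raised against NOTCH3 rather than NOTCH3 protein; score merges spot fluorescence near 667 nm with spot signal to noise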
[4] = small-molecule binders of probe aNOTCH2, primary screen, biochemical, small-molecule microarray, 635/667 nm fluorescence (AID 1121); settings: higher = more signal;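 also: score merges feature fluorescence read at 667 nm with its signal to noise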
[5] = biological target: Carbonic anhydrase 2 (Homo sapiens) (UniProt P00918); test: CAII small-molecule binders, profiling panel, biochemical, small-molecule microarray, Alexa647-labelled CAII (AID 1122); settings: CAII-A647 binding fluorescence, higher = more signal
[6] = COS7 lysate on small-molecule microarray, probe aHis, 635 nm (AID 1123); settings: COS7 cell lysate, fluorescence, higher = more signal;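 also: z-score combines 667nm fluorescence intensity with signal-to-noise per printed compound spot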
[7] = compound binding in COS7 lysate, probe aLAP1, primary screen, cell lysate, small-molecule microarray (AID 1124); settings: probe aLAP1, fluorescence, higher = more signal;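 also: lysate comes from COS7 cells expressing LAP1 and is applied at 0.3 µg/mL; score merges spot fluorescence near 667 nm with signal-to-noise over triplicate slides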
[8] = system: Sam68 (KHDRBS1); test: Sam68 small-molecule binders, primary screen, biochemical, small-molecule microarray, 635 nm fluorescence (AID 1125); settings: small-molecule microarray binding, higher = more signal;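 also: score merges 667 nm channel intensity with signal to noise over triplicate slides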
[9] = system: Chordin-like protein 2 (CHRDL2); test: CHRDL2 small-molecule binders, primary screen, biochemical, small-molecule microarray, 635 nm fluorescence (AID 1126); settings: small-molecule microarray binding, fluorescence 635 nm; higher = more signal;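 also: printed compound slides probed with Chrdl2 protein at 4 µg/mL for 1 h at 4 C; score merges 667 nm emission intensity with signal to noise over three replicate slides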
[10] = biological target: Concanavalin-A (Canavalia ensiformis) (UniProt P02866); test: ConA small-molecule binders, primary screen, artefact control for SMM control protein annotation, biochemical, small-molecule microarray, Alexa647 label, 635 nm (AID 1127); settings: ConA-A647 binding fluorescence, higher = more signal;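 also: z combines 667 nm emission intensity with signal-to-noise across three replicate slides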
[11] = anti-His antibody binders, primary screen, artefact control for SMM control protein annotation, biochemical, small-molecule microarray, 635 nm fluorescence (AID 1128); settings: anti-His Alexa647 antibody binding, higher = more signal;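 also: score merges feature fluorescence with signal-to-noise for each printed compound spot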
[12] = system: Human papillomavirus type 1a E7 protein (residues 1-88); test: HPV1a E7 small-molecule binders, primary screen, biochemical, small-molecule microarray, residues 1-88, 635 nm (AID 1129); settings: small-molecule microarray binding, fluorescence 635 nm; higher = more signal
[13] = biological target: Focal adhesion kinase 1 (Homo sapiens) (UniProt Q05397); test: small-molecule microarray binders of FAK, primary screen, biochemical, 635/667 nm fluorescence, BSA, DTT (AID 1130); settings: PTK2 binding, 635 nm fluorescence, higher = more signal;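 also: composite of spot emission at 667 nm and signal to noise over triplicate slides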
[14] = system: Fibrinogen (Alexa647-labelled); test: fibrinogen binders on compound microarrays, profiling panel, artefact control for SMM control-protein annotation, biochemical, small-molecule microarray, 635/667 nm fluorescence (AID 1131); settings: fibrinogen-A647 binding fluorescence, higher = more signal;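 also: z-score merges 667 nm fluorescence with per-spot signal-to-noise over triplicate slides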
[15] = biological target: Follistatin (Homo sapiens) (UniProt P19883); test: follistatin binders on small-molecule microarrays, primary screen, biochemical, small-molecule microarray, 635/667 nm fluorescence (AID 1132); settings: FST binding, 635 nm fluorescence, higher = more signal
[16] = biological target: Fibroblast growth factor 2 (Homo sapiens) (UniProt P09038); test: FGF2 binders on small-molecule microarrays, primary screen, biochemical, small-molecule microarray, 635/667 nm fluorescence (AID 1133); settings: small-molecule microarray binding, FGF2, fluorescence 635/667; higher = more signal
[17] = mitochondrial membrane potential change in A549 cells, profiling panel, cell-based, JC-1 fluorescence, basal, 24 h, 100 nL (AID 1138); settings: higher = more signal;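 also: A549 lung adenocarcinoma cells under basal conditions with no added stimulus; test concentration not given here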
[18] = system: Lefty1; test: Lefty1 binders on small-molecule microarrays, primary screen, biochemical, small-molecule microarray, 635/667 nm fluorescence (AID 1139); settings: small-molecule microarray binding, fluorescence 635/667; higher = more signal
[19] = system: wheat germ agglutinin (Triticum aestivum), Alexa647-labelled; test: wheat germ agglutinin binders on compound microarrays, profiling panel, artefact control for SMM control-protein annotation, biochemical, small-molecule microarray, 635/667 nm fluorescence (AID 1140); settings: WGA-A647 binding, 635 nm fluorescence, higher = more signal;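 also: score merges 667 nm feature emission with signal to noise over triplicate slides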
[20] = biological target: Luciferin 4-monooxygenase (Photinus pyralis) (UniProt P08659); test: firefly luciferase enzyme inhibitors, primary screen, biochemical, luminescence, purified enzyme, 2006 set (AID 1141); settings: SteadyGlo luminescence, 30 min, higher = more signal, called active from +8 up or from −8 down;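 also: cell-free assay with purified firefly luciferase at 100 ng per well in PBS; test concentration not given here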
Luciferin 4-monooxygenase (Photinus pyralis), sequence (P08659 whole entry, looked up): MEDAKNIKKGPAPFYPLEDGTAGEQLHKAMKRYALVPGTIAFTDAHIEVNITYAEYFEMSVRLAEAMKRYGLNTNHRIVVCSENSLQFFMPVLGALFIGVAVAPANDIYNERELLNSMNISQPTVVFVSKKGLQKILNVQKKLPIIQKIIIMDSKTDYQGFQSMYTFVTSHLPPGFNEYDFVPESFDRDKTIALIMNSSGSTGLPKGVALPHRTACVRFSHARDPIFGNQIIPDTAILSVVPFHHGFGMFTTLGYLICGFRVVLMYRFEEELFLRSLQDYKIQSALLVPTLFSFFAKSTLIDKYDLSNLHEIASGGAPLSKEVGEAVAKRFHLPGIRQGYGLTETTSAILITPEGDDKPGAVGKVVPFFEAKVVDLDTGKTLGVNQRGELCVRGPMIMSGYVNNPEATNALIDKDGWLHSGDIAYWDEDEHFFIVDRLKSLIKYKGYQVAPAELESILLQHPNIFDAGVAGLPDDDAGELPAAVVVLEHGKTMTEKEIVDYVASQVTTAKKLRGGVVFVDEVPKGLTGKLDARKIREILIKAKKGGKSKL

Focal adhesion kinase 1 (Homo sapiens), sequence (Q05397 whole entry, looked up): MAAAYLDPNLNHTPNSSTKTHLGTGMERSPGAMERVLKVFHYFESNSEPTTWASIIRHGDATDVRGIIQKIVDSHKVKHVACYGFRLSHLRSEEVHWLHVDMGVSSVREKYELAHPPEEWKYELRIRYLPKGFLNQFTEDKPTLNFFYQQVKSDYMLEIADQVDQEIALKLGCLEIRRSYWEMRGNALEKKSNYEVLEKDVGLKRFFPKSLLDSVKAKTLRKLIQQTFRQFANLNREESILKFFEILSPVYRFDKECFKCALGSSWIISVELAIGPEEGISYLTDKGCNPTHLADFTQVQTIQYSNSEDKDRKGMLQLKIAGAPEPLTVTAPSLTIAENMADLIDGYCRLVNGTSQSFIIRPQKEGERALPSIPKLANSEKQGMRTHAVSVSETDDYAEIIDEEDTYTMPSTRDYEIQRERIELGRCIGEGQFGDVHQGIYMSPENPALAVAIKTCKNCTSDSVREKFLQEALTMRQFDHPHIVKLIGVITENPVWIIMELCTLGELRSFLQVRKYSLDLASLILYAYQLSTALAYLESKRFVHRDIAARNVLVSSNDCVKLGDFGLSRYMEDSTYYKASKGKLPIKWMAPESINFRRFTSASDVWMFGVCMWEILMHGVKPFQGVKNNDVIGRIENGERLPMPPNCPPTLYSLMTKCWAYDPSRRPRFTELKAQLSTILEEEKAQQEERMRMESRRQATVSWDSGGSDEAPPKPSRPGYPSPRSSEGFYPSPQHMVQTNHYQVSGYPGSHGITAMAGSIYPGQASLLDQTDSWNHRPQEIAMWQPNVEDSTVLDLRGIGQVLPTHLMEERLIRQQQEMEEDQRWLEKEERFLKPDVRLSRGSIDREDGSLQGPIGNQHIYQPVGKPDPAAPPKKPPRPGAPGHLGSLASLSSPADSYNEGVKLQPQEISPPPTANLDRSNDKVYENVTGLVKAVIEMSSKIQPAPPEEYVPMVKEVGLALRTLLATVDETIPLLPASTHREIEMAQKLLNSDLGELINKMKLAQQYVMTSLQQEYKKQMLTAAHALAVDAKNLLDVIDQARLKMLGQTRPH
Follistatin (Homo sapiens), sequence (P19883 whole entry, looked up): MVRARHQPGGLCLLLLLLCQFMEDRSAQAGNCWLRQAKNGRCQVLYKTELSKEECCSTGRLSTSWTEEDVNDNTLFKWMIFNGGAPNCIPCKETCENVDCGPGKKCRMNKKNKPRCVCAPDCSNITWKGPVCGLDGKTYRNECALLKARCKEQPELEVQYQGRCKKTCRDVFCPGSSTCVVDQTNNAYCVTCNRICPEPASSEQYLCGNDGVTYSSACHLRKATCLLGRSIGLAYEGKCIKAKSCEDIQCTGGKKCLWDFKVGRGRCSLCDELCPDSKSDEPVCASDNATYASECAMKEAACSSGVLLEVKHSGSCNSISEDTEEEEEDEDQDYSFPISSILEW
Albumin (Bos taurus), sequence (P02769 whole entry, looked up): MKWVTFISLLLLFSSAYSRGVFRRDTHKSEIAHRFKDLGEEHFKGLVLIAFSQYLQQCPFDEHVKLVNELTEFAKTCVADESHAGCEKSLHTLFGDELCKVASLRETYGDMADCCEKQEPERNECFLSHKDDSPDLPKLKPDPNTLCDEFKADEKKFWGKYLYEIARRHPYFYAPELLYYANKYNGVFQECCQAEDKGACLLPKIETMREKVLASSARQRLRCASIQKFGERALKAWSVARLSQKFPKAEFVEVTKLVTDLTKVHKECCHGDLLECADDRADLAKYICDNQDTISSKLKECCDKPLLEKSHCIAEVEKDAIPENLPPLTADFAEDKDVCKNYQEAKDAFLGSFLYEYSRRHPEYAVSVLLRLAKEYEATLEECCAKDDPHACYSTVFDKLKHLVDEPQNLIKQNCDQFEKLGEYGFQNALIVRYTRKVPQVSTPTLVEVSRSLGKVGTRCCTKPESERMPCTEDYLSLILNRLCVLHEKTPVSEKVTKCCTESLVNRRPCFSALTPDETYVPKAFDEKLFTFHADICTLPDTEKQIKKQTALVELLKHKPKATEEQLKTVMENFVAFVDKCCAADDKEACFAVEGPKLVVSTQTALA
Fibroblast growth factor 2 (Homo sapiens), sequence (P09038 whole entry, looked up): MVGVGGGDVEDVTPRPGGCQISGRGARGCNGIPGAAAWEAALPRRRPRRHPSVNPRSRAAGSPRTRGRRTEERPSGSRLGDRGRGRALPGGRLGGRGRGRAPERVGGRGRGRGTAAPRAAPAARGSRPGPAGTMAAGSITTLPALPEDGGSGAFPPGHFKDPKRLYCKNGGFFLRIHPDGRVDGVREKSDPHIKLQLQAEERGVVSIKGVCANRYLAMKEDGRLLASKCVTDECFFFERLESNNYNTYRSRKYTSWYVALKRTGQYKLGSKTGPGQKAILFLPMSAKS
Concanavalin-A (Canavalia ensiformis), sequence (P02866 whole entry, looked up): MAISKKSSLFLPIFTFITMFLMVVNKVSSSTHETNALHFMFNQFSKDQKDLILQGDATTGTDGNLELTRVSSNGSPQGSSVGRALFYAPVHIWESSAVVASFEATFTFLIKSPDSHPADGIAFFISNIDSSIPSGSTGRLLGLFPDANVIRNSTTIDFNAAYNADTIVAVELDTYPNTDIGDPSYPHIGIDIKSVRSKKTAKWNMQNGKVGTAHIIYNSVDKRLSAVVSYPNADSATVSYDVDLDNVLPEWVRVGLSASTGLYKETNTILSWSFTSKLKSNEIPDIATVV

SMILES	composite z-score [1]	composite Z-score [2]	composite z-score [3]	composite z-score [4]	composite z-score [5]	composite z-score [6]	composite z-score [7]	composite z-score [8]	composite z-score [9]	composite z-score [10]	composite z-score [11]	composite z-score [12]	composite z-score [13]	composite z-score [14]	composite z-score [15]	composite z-score [16]	z-score [17]	composite z-score [18]	composite z-score [19]	z-score [20]
CCN1C(=O)[C@H]2[C@H]3[C@H](O)[C@H](O)CC(=NOC[C@H]4O[C@H](c5ccccc5)C=C[C@@H]4Oc4ccc(OC)cc4)[C@@H]3CC[C@H]2C1=O	0.741	0.246 (inactive)	0.0311	-0.0274	0.353	0.383	0.106	1.16	0.514	0.817	-0.157	0.829	-0.139	0.894	0.74	1.01	0.385	1.19	0.246	0.468 (inactive)
COC(=O)[C@@H]1CC[C@H](C)[C@@H](c2ccc(C)cc2)N1C(=O)c1ccc(C=NO[C@H](C)c2cn([C@@H]3COC[C@H]3O)nn2)cc1	0.56	-0.359 (inactive)	-0.125	-0.117	0.311	0.81	-0.0293	1.21	0.389	0.581	-0.684	1.13	0.155	0.677	0.353	0.502	-0.662	0.551	0.145	0.411 (inactive)
CCOC(=O)NN=C1C[C@@H](O)[C@@H](O)[C@@H]2[C@@H]3C(=O)N(C(C)(C)C)C(=O)[C@@H]3CC[C@H]12	-0.385	0.288 (inactive)	0.0431	0.272	-0.257	-0.227	-0.207	0.129	0.743	0.383	0.322	0.215	0.064	0.0959	0.903	0.647	0.233	0.279	-0.0123	0.0659 (inactive)
CCOC(=O)[C@H](CC(C)C)NC(=O)CCC1CC(OC(=O)NCCc2ccc(F)cc2)CC2(CCCC(COC(=O)NCCc3ccc(Cl)cc3)O2)O1 (stereo not given in full)	0.587	0.133 (inactive)	0.163	-0.0495	0.606	1.61	0.037	1.03	0.446	-0.485	0.704	0.596	0.688	0.75	0.692	0.84	-0.156	1.34	0.61	0.442 (inactive)
CCOC(=O)[C@H](CC(C)C)NC(=O)CCC1CC(OC(=O)NCc2cccc3ccccc23)CC2(CCCC(COC(=O)NCCc3ccc(Cl)cc3)O2)O1 (stereo not given in full)	0.332	-0.536 (inactive)	0.0203	-0.164	0.151	0.416	-0.175	0.456	0.439	0.0711	0.372	0.484	0.218	0.635	0.547	0.352	0.31	0.863	0.844	0.226 (inactive)
CCOC(=O)C1=NO[C@@]2(C=C(Br)C3(OCCCO3)[C@H]3O[C@H]32)C1	-1.04	0.44 (inactive)	0.0962	-0.14	0.486	0.336	-0.145	-0.268	1.52	0.313	0.968	0.228	0.0306	0.982	1.43	1.14	-0.0326	1.04	0.818	-0.279 (inactive)
CCOC(=O)[C@H](CC(C)C)NC(=O)CCC1CC(OC(=O)NCc2cccc3ccccc23)CC2(CCCC(COC(=O)NCc3ccncc3)O2)O1 (stereo not given in full)	0.323	-0.0775 (inactive)	-0.0658	-0.14	0.215	0.502	0.218	1.29	0.351	0.67	0.894	1.19	0.0121	0.839	0.768	1.58	1.42	1.01	0.725	0.301 (inactive)
C=CC[C@@H]1C=C[C@H](ON=C(C)CCC(=O)OC[C@H]2O[C@H](c3ccccc3)C=C[C@@H]2Oc2ccc(OC)cc2)[C@@H](CO)O1	-0.1	0.741 (inactive)	-0.171	-0.177	-0.273	0.342	-0.0007	0.144	-0.0018	-0.152	0.14	-0.214	0.261	-1.43	-0.398	0.121	-0.217	0.443	0.104	-0.506 (inactive)
CO[C@H]1COC(=O)CC=C[C@@H](C)[C@H](NS(=O)(=O)c2ccc(C)cc2)COC(=O)CCC[C@@H]1C	-0.48	-0.483 (inactive)	-0.0711	-0.11	-0.312	-0.42	0.303	0.515	1.23	-0.0177	0.167	-0.21	0.193	0.19	0.785	0.579	-1.07	0.962	-0.0807	1.03 (inactive)
CON=C[C@@H](NS(=O)(=O)c1ccc(C)cc1)[C@H](C)C=CCC(=O)OC	-0.625	-0.722 (inactive)	-0.0173	-0.14	-0.374	0.0154	0.22	-1.35	1.26	-0.0082	0.4	-1.15	0.438	-0.717	0.718	0.747	0.764	0.585	-0.35	-0.42 (inactive)
CO[C@@H]1COC(=O)[C@H](CCSC)NC(=O)CC=C[C@@H](C)COC(=O)CCC[C@H]1C	-0.978	1.81 (inactive)	-0.0284	-0.147	-0.654	-1.31	1.01	0.973	1.68	-1.11	-0.252	-1.17	-0.798	-2.26	1.44	1.97	0.803	1.84	-0.65	1.05 (inactive)
